In the supplement of paper PMC6089552:
Among all 3,200 compounds or so, about 300 (9.4%) showed activity. Many of the other results were omitted from the sample, so actives are more common in it than they were.

Tested on: A673/TR/shEF
Assay: cell viability (LOESS-normalised, relative to median of negative controls) (log2 ratio); higher = more viable cells (less compound effect), active = hit call of the paper (over 3 MAD below the median)
Details: treatment time: 72 h
Summary of the method: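 For three days, A673/TR/shEF Ewing sarcoma cells in 384-well plates (1,500 per well) were treated with library compounds at two or more concentrations or with DMSO controls, after doxycycline had been added or withheld 24 h beforehand to induce EWS-FLI1 shRNA knockdown. Viability was read by CellTiter-Glo luminescence on an Envision reader. The data were LOESS-corrected per plate, divided by the median of negative controls and log2-transformed.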

[1] = 0.25 µM, library screen: screen1, EWS-FLI1 expression: high (no doxycycline)
[2] = 0.25 µM, library screen: screen1, EWS-FLI1 expression: low (doxycycline-induced shRNA knockdown)
[3] = 2.5 µM, library screen: screen1, EWS-FLI1 expression: high (no doxycycline)
[4] = 2.5 µM, library screen: screen1, EWS-FLI1 expression: low (doxycycline-induced shRNA knockdown)
[5] = 0.025 µM, library screen: screen1, EWS-FLI1 expression: high (no doxycycline)
[6] = 0.025 µM, library screen: screen1, EWS-FLI1 expression: low (doxycycline-induced shRNA knockdown)
[7] = 25 µM, library screen: screen1, EWS-FLI1 expression: high (no doxycycline)
[8] = 25 µM, library screen: screen1, EWS-FLI1 expression: low (doxycycline-induced shRNA knockdown)
[9] = 0.25 µM, library screen: screen2, EWS-FLI1 expression: high (no doxycycline)
[10] = 0.25 µM, library screen: screen2, EWS-FLI1 expression: low (doxycycline-induced shRNA knockdown)
[11] = 2.5 µM, library screen: screen2, EWS-FLI1 expression: high (no doxycycline)
[12] = 2.5 µM, library screen: screen2, EWS-FLI1 expression: low (doxycycline-induced shRNA knockdown)
[13] = 0.103 µM, library screen: screen3, EWS-FLI1 expression: high (no doxycycline)
[14] = 0.103 µM, library screen: screen3, EWS-FLI1 expression: low (doxycycline-induced shRNA knockdown)
[15] = 0.308 µM, library screen: screen3, EWS-FLI1 expression: high (no doxycycline)
[16] = 0.308 µM, library screen: screen3, EWS-FLI1 expression: low (doxycycline-induced shRNA knockdown)
[17] = 0.926 µM, library screen: screen3, EWS-FLI1 expression: high (no doxycycline)
[18] = 0.926 µM, library screen: screen3, EWS-FLI1 expression: low (doxycycline-induced shRNA knockdown)
[19] = 2.8 µM, library screen: screen3, EWS-FLI1 expression: high (no doxycycline)
[20] = 2.8 µM, library screen: screen3, EWS-FLI1 expression: low (doxycycline-induced shRNA knockdown)
[21] = 8.3 µM, library screen: screen3, EWS-FLI1 expression: high (no doxycycline)
[22] = 8.3 µM, library screen: screen3, EWS-FLI1 expression: low (doxycycline-induced shRNA knockdown)
[23] = 25 µM, library screen: screen3, EWS-FLI1 expression: high (no doxycycline)
[24] = 25 µM, library screen: screen3, EWS-FLI1 expression: low (doxycycline-induced shRNA knockdown)

Measured: cell viability (log2)

COc1cc(/C=C/C(=O)/C=C(O)/C=C/c2ccc(O)c(OC)c2)ccc1O
inactive: [1] 0.0822 | [2] 0.0311 | [3] 0.0603 | [4] -0.0173

COC(=O)c1c(C)c2c(c(C)c1OC(C)=O)OC(=O)c1c(C)c(Cl)c(OC(C)=O)c(Cl)c1O2
inactive: [1] 0.0638 | [2] 0.0229 | [3] 0.0457 | [4] -0.0376

C/C1=C2N=C(/C=C3N=C(/C(C)=C4\[N-]C(C(CC(N)=O)C4(C)CCC(=O)NCC(C)OP(=O)([O-])OC4C(CO)OC(n5cnc6cc(C)c(C)cc65)C4O)C4(C)N=C1C(CCC(N)=O)C4(C)CC(N)=O)C(CCC(N)=O)C\3(C)C)C(CCC(N)=O)C/2(C)CC(N)=O.[Co+3] (stereo unspecified)
inactive: [1] -0.0019 | [2] 0.0391 | [3] 0.0729 | [4] 0.0491

COc1cc(CN2CCN(Cc3cccc(Cl)c3)CC2)c([N+](=O)[O-])cc1OC
inactive: [1] 0.103 | [2] 0.0472 | [3] 0.18 | [4] 0.111

CCc1c(C)c(C#N)c2nc3ccccc3n2c1N1CCN(C)CC1
inactive: [1] 0.145 | [2] 0.157 | [3] 0.118 | [4] 0.0375

N#C/C(=C\c1ccc(O)c(O)c1)C(N)=O
active: [3] -0.381 | [7] -0.224
inactive: [5] 0.246 | [6] 0.0278 | [2] 0.0878 | [4] 0.0598 | [8] 0.125
0.319: [1]

N#C/C(=C\c1ccc(O)c(O)c1)C(=O)c1ccc(O)c(O)c1
active: [9] -0.567 | [10] -0.546 | [11] -2.72 | [12] -2.83

N#C/C(=C\c1ccc(O)c(O)c1)C(=O)NCCCNC(=O)/C(C#N)=C/c1ccc(O)c(O)c1
inactive: [9] 0.153 | [10] 0.132 | [11] 0.199 | [12] 0.0575

COc1cc(/C=C(\C#N)C(=O)c2ccc(O)c(O)c2)cc(I)c1O
inactive: [9] 0.152 | [10] 0.068 | [11] 0.173 | [12] -0.0106

N#C/C(=C\c1c[nH]c2ccccc12)C(=O)c1ccc(O)c(O)c1
inactive: [9] 0.155 | [10] 0.0215 | [11] 0.202 | [12] 0.127

c1coc(CN2CCN(Cc3ccc4ccccc4c3)CC2)c1
inactive: [1] 0.0477 | [2] 0.0071 | [3] 0.142 | [4] 0.0832

COc1ccc2c(c1)CCC1C2CCC2(C)C1C[C@@H](O)[C@@H]2O (stereo partly specified)
inactive: [1] 0.105 | [2] 0.0162 | [3] 0.204 | [4] -0.0118

OC[C@H]1O[C@@H](n2cnc3c(NCCc4ccccc4)ncnc32)C(O)[C@H]1O (stereo partly specified)
inactive: [9] 0.15 | [10] 0.163 | [11] 0.0914 | [12] 0.0608

O=C(O)CCC(=O)OCC(NC(=O)C(Cl)Cl)C(O)c1ccc([N+](=O)[O-])cc1 (stereo unspecified)
inactive: 0.025 µM, library screen: screen2, EWS-FLI1 expression: high (no doxycycline) 0.127 | 0.025 µM, library screen: screen2, EWS-FLI1 expression: low (doxycycline-induced shRNA knockdown) 0.0706 | [1] -0.0271 | [2] 0.0474 | [9] 0.193 | [10] -0.0115 | [3] 0.0762 | [4] 0.177 | [11] 0.153 | [12] 0.083 | 25 µM, library screen: screen2, EWS-FLI1 expression: high (no doxycycline) 0.0706 | 25 µM, library screen: screen2, EWS-FLI1 expression: low (doxycycline-induced shRNA knockdown) 0.0478

O=c1c(O)c(-c2cc(O)c(O)c(O)c2)oc2cc(O)ccc12
inactive: [1] 0.128 | [2] -0.0317 | [3] 0.0648 | [4] 0.111

COc1cc(CN2CCN(Cc3cccc(F)c3)CC2)cc2c1OCO2
inactive: [1] 0.0873 | [2] 0.0661 | [3] 0.0312 | [4] 0.0566

COc1ccc(-c2ccc3c(N4CCOCC4)nc(N4C[C@@H](C)O[C@@H](C)C4)nc3n2)cc1CO
active: [19] -0.379 | [20] -0.377 | [21] -0.748 | [22] -0.617 | [23] -1.51 | [24] -1.39
inactive: [13] -0.102 | [14] -0.0255 | [15] -0.124 | [16] -0.0614 | [17] -0.171 | [18] -0.169

COc1ccc(-c2ccc3c(N4CCOC[C@@H]4C)nc(N4CCOC[C@@H]4C)nc3n2)cc1CO
active: [13] -0.268 | [14] -0.292 | [15] -0.621 | [16] -0.525 | [17] -1.05 | [18] -0.821 | [19] -1.66 | [20] -1.37 | [21] -1.89 | [22] -1.59 | [23] -1.94 | [24] -1.78

COc1cc(/C=C2\SC(NC(C)=O)=NC2=O)cc(Br)c1OC
inactive: [1] 0.0313 | [2] 0.0267 | [3] 0.0885 | [4] 0.0962

O=C(O)Cc1cc(I)c(Oc2cc(I)c(O)c(I)c2)c(I)c1
inactive: [1] 0.0518 | [2] 0.0863 | [3] 0.0776 | [4] -0.0191

COC(=O)[C@H](O)[C@H]1C(C)(C)[C@H](O)[C@@H]2CC3=C4CC(=O)O[C@@H](c5ccco5)[C@]4(C)CC[C@@H]3[C@@]1(C)C2=O
inactive: [1] 0.0837 | [2] 0.0423 | [3] 0.0416 | [4] -0.137

COc1ccc(C2NC(=O)NC(C)=C2C(=O)Nc2ccccc2Cl)cc1OC (stereo unspecified)
inactive: [1] 0.0783 | [2] 0.013 | [3] 0.0736 | [4] -0.0647

CCCCCCCCCCCCCCC[C@H](O)[C@H](N)CO
inactive: [9] 0.153 | [10] 0.105 | [11] 0.146 | [12] 0.102

CCCCCCCCCCCCC/C=C/[C@@H](O)[C@@H](N)CO
inactive: [5] 0.0541 | [6] 0.028 | [1] 0.0998 | [2] 0.0415 | [9] 0.0615 | [10] 0.0389 | [3] 0.0515 | [4] 0.0695 | [11] 0.162 | [12] 0.0866
active: [7] -4.25 | [8] -4.31

CCCCCCCC/C=C/CCCCCCCC(=O)OC(CO)COC(=O)CCCCCCCCCCCCCCC (stereo unspecified)
inactive: [9] 0.242 | [10] 0.101 | [11] 0.231 | [12] 0.152
